Assay results published in PubChem BioAssay (NCI).
This is part of a sample that, as a whole, favours compounds with a hit. Of some 79,000 tested, about 15% had one in any assay. Active and inactive are the calls of the source. Rule as the data show it: active = growth inhibition above about 70%; inactive = the rest.

Key:
[1] = NCI Yeast Anticancer Drug Screen. Data for the rad50 strain (AID 155);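 also: 0% = growth of vehicle-only cultures of the same strain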; settings: S. cerevisiae rad50 strain growth inhibition, hits give high values
How it was run: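 A DNA repair-deficient yeast mutant serves as the test organism; compound-induced growth inhibition is calculated against vehicle-treated cells.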

[2] = NCI Yeast Anticancer Drug Screen. Data for the mec2-1 strain (AID 157); settings: S. cerevisiae mec2-1 strain, hits give high values
How it was run: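 Using mec2-1 yeast: add compound, measure growth, express inhibition versus vehicle-treated cultures.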

[3] = NCI Yeast Anticancer Drug Screen. Data for the sgs1 mgt1 strain (AID 161);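 also: 0% = growth of cultures given vehicle only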; settings: S. cerevisiae sgs1 mgt1 strain, hits give high values
How it was run: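 Percent growth inhibition was derived by comparing compound-exposed mutant yeast with vehicle-exposed cultures. The strain carries alterations in DNA damage repair.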

[4] = NCI Yeast Anticancer Drug Screen. Data for the cln2 rad14 strain (AID 165);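 also: 0% = growth equal to vehicle treated cultures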; settings: S. cerevisiae cln2 rad14 strain, hits give high values
How it was run: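 Yeast strain cln2 rad14, bearing defects in cell cycle control and DNA repair, serves as the test system; values reflect growth inhibition compared with vehicle.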

[5] = NCI Yeast Anticancer Drug Screen. Data for the bub3 strain (AID 167); settings: S. cerevisiae bub3 mutant strain, hits give high values
How it was run: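 Inhibition values come from growth of compound-treated mutant yeast normalised to vehicle-treated controls.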

[6] = NCI Yeast Anticancer Drug Screen. Data for the mlh1 rad18 strain (AID 175); settings: S. cerevisiae mlh1 rad18 strain growth inhibition, hits give high values
How it was run: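 Steps: expose repair-defective yeast to compound; measure growth; express inhibition against vehicle-treated controls.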

[7] = at 5.0 µM (retest, dose inferred, filed as 0.5)
[8] = at 50.0 µM (retest, dose inferred, filed as 5.0)

Measured: growth inhibition

CCCOS(=O)(=O)c1ccccc1
inactive: [1]; [7] 14% | [1]; [8] 1% | [1]; at 50.0 µM 0.7% | [2]; [7] 19% | [2]; [8] 38% | [2]; at 50.0 µM 12.3% | [3]; [7] -7% | [3]; [8] 4% | [3]; at 50.0 µM 10.1% | [4]; [7] 38% | [4]; [8] 35% | [4]; at 50.0 µM -2.2% | [5]; [7] 23% | [5]; [8] 42% | [5]; at 50.0 µM -1.4% | [6]; [7] 11% | [6]; [8] 32% | [6]; at 50.0 µM 14.3%

Nc1nc(-c2ccccc2)nc(N)c1N=O
active: [1]; [8] 99% | [1]; at 50.0 µM 87.4% | [2]; [8] 98% | [2]; at 50.0 µM 89.5% | [3]; [8] 99% | [3]; at 50.0 µM 91.5% | [4]; [8] 100% | [4]; at 50.0 µM 77% | [5]; [7] 82% | [5]; [8] 97% | [5]; at 50.0 µM 89.2% | [6]; at 50.0 µM 88.5%
inactive: [1]; [7] 50% | [2]; [7] 63% | [3]; [7] 50% | [4]; [7] 52% | [6]; [7] 49% | [6]; [8] 67%

C=C1C(=O)OC2CC1C(OC(=O)/C=C/c1ccccc1)C/C(C)=C/CC/C(C)=C/CCC2(C)O (configuration not stated)
active: [1]; [8] 93% | [1]; at 50.0 µM 82.8% | [2]; [8] 96% | [2]; at 50.0 µM 81.7% | [3]; [8] 95% | [3]; at 50.0 µM 84.8% | [4]; [7] 84% | [4]; [8] 95% | [4]; at 50.0 µM 83% | [5]; [7] 88% | [5]; [8] 95% | [5]; at 50.0 µM 80% | [6]; [7] 77% | [6]; [8] 94% | [6]; at 50.0 µM 75.9%
inactive: [1]; [7] 50% | [2]; [7] 54% | [3]; [7] 60%

c1ccc2sc(SSN3CC4CCC(CC4)C3)nc2c1
active: [1]; [8] 91% | [2]; [8] 93% | [2]; at 50.0 µM 80.8% | [3]; [7] 75% | [3]; [8] 97% | [3]; at 50.0 µM 86.4% | [4]; [8] 89% | [5]; [8] 96% | [5]; at 50.0 µM 83.7% | [6]; [8] 89% | [6]; at 50.0 µM 80.7%
inactive: [1]; [7] 37% | [1]; at 50.0 µM 56.6% | [2]; [7] 19% | [4]; [7] 38% | [4]; at 50.0 µM 21.6% | [5]; [7] 55% | [6]; [7] 19%

CN1CCC(CN2c3ccccc3Sc3ccccc32)C1 (configuration not stated)
inactive: [1]; [7] 2% | [1]; [8] 16% | [1]; at 50.0 µM 38.5% | [2]; [7] 2% | [2]; [8] -27% | [2]; at 50.0 µM -22.9% | [3]; [7] -8% | [3]; [8] 11% | [3]; at 50.0 µM 21.1% | [4]; [7] -17% | [4]; [8] -1% | [4]; at 50.0 µM 51.2% | [5]; [7] 26% | [5]; [8] 6% | [5]; at 50.0 µM 19.4% | [6]; [7] 11% | [6]; [8] 16% | [6]; at 50.0 µM 32.2%

N#C/C(=N\Nc1ccc(Cl)cc1)C(=O)C1CC1
active: [1]; at 50.0 µM 86.4% | [2]; at 50.0 µM 77.5% | [3]; [8] 70% | [3]; at 50.0 µM 85.7% | [4]; at 50.0 µM 85.5% | [5]; [8] 78% | [5]; at 50.0 µM 77.4% | [6]; at 50.0 µM 82%
inactive: [1]; [7] 59% | [1]; [8] 62% | [2]; [7] 41% | [2]; [8] 46% | [3]; [7] 58% | [4]; [7] 55% | [4]; [8] 55% | [5]; [7] 51% | [6]; [7] 62% | [6]; [8] 69%

CC(C)c1ccc(Nc2n[nH]c(=S)s2)cc1
inactive: [1]; [7] 39% | [2]; [7] 32% | [3]; [7] 35% | [3]; [8] 68% | [4]; [7] 22% | [5]; [7] 33% | [6]; [7] 41%
active: [1]; [8] 82% | [1]; at 50.0 µM 86.1% | [2]; [8] 79% | [2]; at 50.0 µM 83% | [3]; at 50.0 µM 87.8% | [4]; [8] 85% | [4]; at 50.0 µM 84.6% | [5]; [8] 94% | [5]; at 50.0 µM 87.5% | [6]; [8] 82% | [6]; at 50.0 µM 84.1%

CN=C(N)N/N=C(\c1ccccc1)c1ccc(Br)cc1
active: [2]; at 50.0 µM 71%
inactive: [1]; [7] 11% | [1]; [8] 51% | [1]; at 50.0 µM 46.4% | [2]; [7] 8% | [2]; [8] 39% | [3]; [7] 13% | [3]; [8] 43% | [3]; at 50.0 µM 16.9% | [4]; [7] 18% | [4]; [8] 33% | [4]; at 50.0 µM 12.3% | [5]; [7] 5% | [5]; [8] 63% | [5]; at 50.0 µM 1.9% | [6]; [7] 10% | [6]; [8] 64% | [6]; at 50.0 µM -2.1%

CCOC(=O)C1(C)CCCC1N (configuration not stated)
active: [2]; [8] 93% | [4]; [8] 94% | [5]; [8] 98% | [6]; [8] 82%
inactive: [1]; [7] -1% | [1]; [8] 52% | [1]; at 50.0 µM -37.3% | [2]; [7] 2% | [2]; at 50.0 µM -35% | [3]; [7] -4% | [3]; [8] 42% | [3]; at 50.0 µM -17.6% | [4]; [7] 21% | [4]; at 50.0 µM 53.1% | [5]; [7] 14% | [5]; at 50.0 µM -5.45% | [6]; [7] 14% | [6]; at 50.0 µM 15.7%
